Screens: PubChem BioAssay, several laboratories
An excerpt weighted towards active compounds, which were near 3.5% of everything screened.
Rv3671c inh – Rv3671c serine protease inhibitors, primary screen, biochemical, fluorescence polarization, M. tuberculosis H37Rv; inhibition, % at 5.96 µM; 0.048% of 320,000 active; P9WHR9; in the data active means inhibition above about 38%;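 further: extracellular domain of Rv3671c used as enzyme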
Target sequence (P9WHR9 whole entry, looked up, the tested form may be a part): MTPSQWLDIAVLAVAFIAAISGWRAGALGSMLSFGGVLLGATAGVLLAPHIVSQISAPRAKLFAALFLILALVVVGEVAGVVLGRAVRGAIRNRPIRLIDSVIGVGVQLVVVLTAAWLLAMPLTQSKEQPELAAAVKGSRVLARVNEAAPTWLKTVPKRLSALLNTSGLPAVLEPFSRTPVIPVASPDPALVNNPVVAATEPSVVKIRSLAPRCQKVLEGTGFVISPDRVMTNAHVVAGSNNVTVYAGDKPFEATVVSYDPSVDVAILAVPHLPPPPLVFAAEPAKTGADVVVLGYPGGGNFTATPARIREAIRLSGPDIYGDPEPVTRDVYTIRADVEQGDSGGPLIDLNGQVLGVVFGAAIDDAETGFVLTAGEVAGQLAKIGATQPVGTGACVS
Mtb hypoxia inh – PubChem AID 1159583; 0.1% of 300,000 active; fluorescence inhibition, % (test concentration not listed); M. tuberculosis hypoxia-regulated fluorescent reporter, fluorescence; in the data active means fluorescence inhibition mostly above about 23%, no sharp cut-off; inactive means mostly below about 17%
FadD28 binding – inhibitors of FadD28 bisubstrate probe binding, primary screen, biochemical, fluorescence polarization, single point; Mycobacterium tuberculosis FadD28 fatty-acid-AMP ligase; 0.22% of 360,000 active; inhibition, % at 12.5 µM; in the data active means inhibition above about 8.5%, passing the limit was not always enough
Mtb UGM inh – M. tuberculosis UGM enzyme inhibitors, primary screen, biochemical, fluorescence polarization, single point; AID 504406, 2011; 0.06% of 320,000 active; purified UGM, fluorescence polarization probe displacement; UDP-galactopyranose mutase (Mycobacterium tuberculosis (strain ATCC 25618 / H37Rv)), …; inhibition, % at 10 µM; in the data active means inhibition above about 10%, passing the limit was not always enough
FBA Mtb inh – Mtb FBA enzyme inhibitors, primary screen, biochemical, fluorescence, strain H37Rv; Fructose-bisphosphate aldolase (Mycobacterium tuberculosis (strain ATCC 25618 / H37Rv)), …; purified M. tuberculosis FBA, fluorescence read-out; inhibition, % at 1 µM; 2.3% of 360,000 active; AID 588726, 2011; in the data active means inhibition above about 27%
GDH-TPI inh – GDH-TPI coupling enzyme inhibitors, primary screen, artefact control for M. tuberculosis FBA inhibitor project, biochemical, absorbance, full deck. GDH-TPI coupled enzyme counterscreen, NADH absorbance. inhibition, % at 4.8 µM. 1.2% of 360,000 active. AID 588335, 2011; in the data active means inhibition above about 30%
A number is an active result; n = inactive; u = inconclusive; x = no result shown; + = active, no number; ! = not confirmed by another sample.

SMILES	Rv3671c inh	Mtb hypoxia inh	FadD28 binding	Mtb UGM inh	FBA Mtb inh	GDH-TPI inh
Cc1cccc2c(C(=O)O)c3c(nc12)CCCCC3	n	x	n	n	n	n
c1ccc(CCNCc2cccnc2)cc1	n	n	n	n	n	n
CCCc1ccc(OCc2ccc(C(=O)NN=Cc3cccnc3)o2)cc1	x	n	x	x	x	x
C=CCn1c(CC(=O)OC)csc1=Nc1ccc(C(C)=O)cc1	n	n	n	n	n	31
O=C(NCCN1C(=O)S/C(=C/c2cccnc2)C1=O)c1cccs1	n	n	n	n	n	32
O=C(N=c1ccn(-c2nc3ccccc3nc2NS(=O)(=O)c2ccc(Cl)cc2)cc1)c1ccccc1Cl	n	n	x	34	x	x
Cc1cc2cc3c(cc2nc1SCC(=O)O)OCCO3	n	n	n	n	n	33
O=C(Nc1cccc(-c2csc(Nc3ccccc3)n2)c1)c1cc([N+](=O)[O-])cc(C(F)(F)F)c1	n	n	n	n	n	n
O=c1oc2c(CN3CCCCC3)c(O)ccc2c2c1CCCC2	n	n	n	n	+	n
Cc1cccc(N(Cc2ccccc2)C(=O)CCl)c1	x	36	n	x	n	n
COc1ccc(CCn2c(=N)c(C(=O)NC3CCCC3)cc3c(=O)n4ccccc4nc32)cc1OC	n	n	n	n	n	n
CC(=NNS(=O)(=O)c1ccc(Cl)cc1)c1cccc(NC(=O)c2ccncc2)c1	x	n	x	x	x	x
CCN(CC)C1=CC(=[N+]2CCCC2)CC(C)(C)C1	n	n	n	n	n	43
Cc1nn(CC(=O)Nc2ccc3c(c2)nc(CCN2CCCCC2)n3C)c(=O)c2ccccc12	n	n	n	x	n	n
CCn1c(C)nc2cc(C(=O)N/N=C/c3ccc(OC)c(O)c3)ccc21	n	x	n	n	n	39
N#Cc1nc(-c2ccccc2Cl)oc1NCC1CCCO1 (stereo not given)	n	n	n	n	n	n
CCCCC(=O)Nc1cc([N+](=O)[O-])ccc1Cl	n	n	u	n	n	n
O=C(COc1ccc2cc(-c3ccccc3)c(=O)oc2c1)NCC1CCC(C(=O)O)CC1 (stereo not given)	n	x	n	n	+	49
CC1OC(OC2C(Oc3cc(O)c4c(c3)OC(c3ccc(O)cc3)CC4=O)OC(CO)C(O)C2O)C(O)C(O)C1O (stereo not given)	x	85!	x	x	x	x
CN1CC2C3C(=O)N(Cc4ccccc4)C(=O)C3[C@](Cc3ccccc3)(C1=O)N2C(=O)c1ccc(F)cc1 (stereo not given in full)	x	n	x	x	x	x
COc1ccccc1-c1nc(C#N)c(N2CCC(Cc3ccccc3)CC2)o1	n	n	n	n	44	n
COc1ccc(OC)c(/C=N/NC(=O)CCCC(=O)Nc2cccc(Br)c2)c1	n	x	n	n	60	n
Cc1ccc(C(=O)NN=Cc2ccc(Br)o2)o1	x	n	x	x	x	x
CCCCCCCC[n+]1cccc(C(=O)N(CC)CC)c1	n	n	n	n	n	n
CC1CN(C(C)CO)C(=O)c2cc(NC(=O)Nc3ccccc3)ccc2OC1CN(C)S(=O)(=O)c1cn(C)cn1 (stereo not given)	x	n	x	x	x	x
SMILES	Rv3671c inh	Mtb hypoxia inh	FadD28 binding	Mtb UGM inh	FBA Mtb inh	GDH-TPI inh
CC(=O)N1CCN(C(c2ccccc2)c2ccccc2)CC1	n	x	n	n	n	x
COc1ccc(NC(=O)N(C)CC2Oc3ccc(NS(=O)(=O)c4ccccc4)cc3C(=O)N(C(C)CO)CC2C)cc1 (stereo not given)	x	n	x	x	x	x
N#C/C(=C/c1ccc(-c2ccc(S(N)(=O)=O)cc2)o1)c1nc2ccccc2s1	n	n	20	n	n	n
CCOc1ccccc1C=NNc1nc2ccccc2o1	x	n	x	x	x	x
O=c1c(C=NOCc2ccc(Cl)cc2Cl)c[nH]n1-c1cccc(Cl)n1	x	n	x	x	x	x
CCN1C(=NCCCOC(C)C)NC(c2ccccc2)C(C(=O)OC)C1C (stereo not given)	x	n	x	x	x	x
CCCCCCCCCCCCCCCC[n+]1cccc(C(=O)N(CC)CC)c1	n	n	14	n	n	n
Cc1ccc(S(=O)(=O)c2c(N)n(CCCO)c3nc4ccccc4nc23)cc1	n	n	n	n	143	n
O=C(CN1CCN(Cc2ccccc2)CC1)N/N=C/C=C/c1ccco1	n	x	n	n	n	33
Cc1cc2c(cc1C)NC(c1cccnc1)C1=C(CC(C)(C)CC1=O)N2 (stereo not given)	n	n	n	n	n	33
CNC(=S)N(CCO)Cc1cc2cc3c(cc2[nH]c1=O)OCO3	n	n	n	n	33.0	n
COC(=O)C1C2CC3c4[nH]c5cc(OC)ccc5c4CCN3CC2CC(OC(=O)C=Cc2cc(OC)c(OC)c(OC)c2)C1OC (stereo not given)	x	n	x	x	x	x
COc1cc2ccccc2cc1C(=O)N/N=C/c1ccc2c(c1)OCO2	x	x	x	n	n	42
NC(=S)N/N=C/c1cccc(/C=N/NC(N)=S)c1	n	x	n	n	n	37
COc1cccc(C2=CC(=O)CC(c3ccc(F)cc3)C2)c1 (stereo not given)	x	n	x	x	x	x
COc1cccc(C=NNc2ccc(C(=O)O)cc2)c1O	x	n	x	x	x	x
C=CCOc1ccc(C=NNc2ccc(S(=O)(=O)Nc3ccccc3C(=O)O)cc2[N+](=O)[O-])cc1OC	n	n	31.6	n	n	n
COC(=O)c1ccc(NC(=S)NC2c3ccccc3CC2O)cc1 (stereo not given)	n	n	22	n	n	n
NC(=O)c1c(N=Cc2cccnc2)sc2c1CCCC2	x	n	x	x	x	x
O=C(CNC(=O)C12CC3CC(CC(C3)C1)C2)NN=Cc1ccccn1	x	n	x	x	x	x
CN(C)c1ccc(NC(=O)Nc2ccc3c(c2)c(=O)n(C)n3Cc2ccc(Cl)cc2)cc1	x	x	n	x	n	n
CCc1cccc(NC(=O)C2CCN(c3ncnc4sc(C)c(C)c34)CC2)c1	n	n	n	n	n	n
CCOC(=O)c1c(-n2c(C)cc(C=C3C(=O)NC(=S)NC3=O)c2C)sc2c1CCCC2	n	n	n	n	n	32
CC(C)N1CCN(c2ccc(OCC3CO[C@](Cn4cncn4)(c4ccc(Cl)cc4Cl)O3)cc2)CC1 (stereo not given in full)	x	n	x	x	x	x
CCC(C)C(NC(=O)CCCNC(=O)CCC(=O)OC1O[C@H]2OC3(C)CC[C@H]4[C@H](C)CCC(C1C)C24OO3)C(=O)O (stereo not given in full)	n	x	n	n	n	n
SMILES	Rv3671c inh	Mtb hypoxia inh	FadD28 binding	Mtb UGM inh	FBA Mtb inh	GDH-TPI inh
S=c1[nH]nc(C2CCCCC2)n1N=Cc1ccc(Br)cc1	x	n	x	x	x	x
Cc1cc(/C=C2\NC(=S)NC2=O)c(C)n1-c1cccnc1	n	n	n	n	n	n
CCn1c(NCCCO)nc2c(c1=O)C(C)(CC)Cc1ccccc1-2 (stereo not given)	n	n	n	n	154.6	n
N#C/C(=C\c1ccco1)C(=O)NCC1CCCO1 (stereo not given)	n	n	n	n	n	46
COCCCn1c(O)c(/C=C2/N=C(C#N)C(=Nc3ccc(C)cc3)O2)sc1=S	x	n	x	x	x	x
CSc1ccc(NC(=O)Nc2ccc(C(=O)NCC(=O)O)cc2)cc1	x	x	11	n	n	n
O=C(CCC1CCCC1)N1CCN(C(=O)c2ccco2)CC1	n	x	n	n	135	n
Cc1ccc(-c2ccc(/C=N/n3cnnc3)o2)cc1Cl	n	x	n	n	n	36
Cc1ccc(-c2cc(-c3ccccc3)nc(N)c2C#N)o1	n	n	n	n	133	n
